# Bioassay records: PubChem BioAssay, several laboratories
# Sampled rows, rich in hits. Any-hit rate of the full collection: about 1.5%.
# ARNT-TACC3 inh – ARNT/TACC3 interaction disruption | 0.66% of 390,000 active | inhibition, % at 9.99 µM | AlphaScreen His-ARNT PAS-B/GST-TACC3 binding, luminescence; TACC3 fragment carries E629A point mutation;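 active means mean inhibition of replicates at least 50% and at least half of replicates each reaching 50%; inconclusive means half or more replicates reach 50% but mean below 50%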;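 further: 0% = complete ARNT plus TACC3 wells and 100% = ARNT alone without TACC3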
# AI-2 QS mod – modulators of Vibrio harveyi AI-2 quorum sensing system | Vibrio harveyi JMH597 AI-2 luminescence/OD600 ratio, 9 h; active compounds read low; strain lacks LuxN and CqsS sensors; 0 = neutral-control median | activity change, % at 7.5 µM | 0.4% of 300,000 active | AID 2094; in the data active means activity change below about -75%, passing the limit was not always enough; inconclusive means no clear call, values can overlap the other calls;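 further: luminescence divided by OD600 gain over 9 h not by final OD600 alone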
# Rin1-Abl PPI inh – blocks binding of human Rin1 to Abl. 0.4% of 360,000 active. TR-FRET Rin1/Abl binding, biochemical. inhibition, % at 7.35 µM; in the data active means inhibition above about 5%, passing the limit was not always enough
# sPLA2-III inh – Inhibits HGIII-sPLA2 liposome hydrolysis, primary screen | Q9NZ20 | QFRET BODIPY PC-A2 liposome hydrolysis, fluorescence | inhibition, % at 12.2 µM | 0.56% of 370,000 active | AID 743126;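 active means inhibition above mean plus 3 SD of compounds lying within the high and low control bounds, cut at about 19% in these data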;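 further: 0% = median of test compound wells and 100% = no enzyme DMSO wells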
# Target sequence (Q9NZ20 whole entry, looked up): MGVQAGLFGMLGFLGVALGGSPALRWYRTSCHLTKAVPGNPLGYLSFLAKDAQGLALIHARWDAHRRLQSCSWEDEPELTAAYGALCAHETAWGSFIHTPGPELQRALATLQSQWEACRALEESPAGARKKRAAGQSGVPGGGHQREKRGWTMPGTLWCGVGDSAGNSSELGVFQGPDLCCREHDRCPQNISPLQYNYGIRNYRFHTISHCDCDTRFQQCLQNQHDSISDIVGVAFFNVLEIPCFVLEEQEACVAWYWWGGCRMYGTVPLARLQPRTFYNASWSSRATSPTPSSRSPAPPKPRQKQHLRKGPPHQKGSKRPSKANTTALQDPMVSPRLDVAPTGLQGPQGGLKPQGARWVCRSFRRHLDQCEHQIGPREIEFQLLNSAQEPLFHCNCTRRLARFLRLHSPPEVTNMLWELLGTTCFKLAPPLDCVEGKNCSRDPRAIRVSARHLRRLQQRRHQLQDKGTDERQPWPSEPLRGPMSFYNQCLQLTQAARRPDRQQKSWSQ
# Active calls of the source: *; ? = inconclusive; . = not tested or not shown; + = active, no number.
SMILES,ARNT-TACC3 inh,AI-2 QS mod,Rin1-Abl PPI inh,sPLA2-III inh
CCOP(=O)(OCC)C1(O)C(=O)Nc2ccccc21 (centres undefined),-5,12,0,-14
N#CSCC(=O)N1c2ccccc2CCc2ccccc21,.,-76*,0,-12
COCC#Cc1ccc([C@H]2[C@H](CO)N3CCCCN(C(=O)Cc4ccccn4)C[C@@H]23)cc1,14,.,.,.
Cc1ccc(OP2(=O)Nc3cc(C)c(C)cc3S2)cc1 (centres undefined),46*,.,3,3
COC(=O)[C@@H]1[C@@H](CO)[C@@H]2Cn3c(ccc(-c4cccc(F)c4)c3=O)[C@H]1N2Cc1ccccc1,4,.,.,.
COc1ccc2nc(/N=C/c3c(O)n(-c4cccc(Cl)c4)c(=O)[nH]c3=O)sc2c1,79*,25,5,-13
C[n+]1c(-c2ccccc2)c2cc(N)ccc2c2ccc(N)cc21,47*,61,-7,-38
CC(=O)O[C@@]12CO[C@@H]1C[C@H](OC1OCC(O)C(O)C1O)[C@@]1(C)C(=O)[C@H](O)C3=C(C)[C@@H](OC(=O)[C@H](O)[C@@H](NC(=O)c4ccccc4)c4ccccc4)C[C@@](O)([C@@H](OC(=O)c4ccccc4)C12)C3(C)C (some centres undefined),4,-1,0,-12
N#Cc1cccc(-c2ccc([C@@H]3[C@H]4CN(C(=O)Cc5cccnc5)CCCCN4[C@H]3CO)cc2)c1,-2,.,.,.
COc1ccc(-c2cc(=NCCCCCC(=O)O)c3cc(C)ccc3o2)cc1,61*,23,-1,5
CCCCC(=O)N/N=C/c1c(O)n(CCCC)c(=S)[nH]c1=O,61*,-16,-1,4
O=C(N/N=C/c1c(O)n(Cc2ccco2)c(=O)[nH]c1=O)c1ccccc1O,65*,8,0,0
CCCCC(=O)N/N=C/c1c(O)n(Cc2ccco2)c(=O)[nH]c1=O,72*,15,-2,-2
COc1ccccc1N1CCN(Cc2ccc(F)cc2)CC1,.,9,1,3
Cc1c(N=Nc2c(O)n(Cc3ccccc3)c(=O)[nH]c2=O)c(=O)n(-c2ccccc2)n1C,62*,21,-8,-5
Cc1ccccc1-c1ccc([C@@H]2[C@@H](CO)N3CCCCN(C(=O)Cc4ccccn4)C[C@@H]23)cc1,2,.,.,.
Cc1ccccc1-n1c(O)c(/C=N/NC(=O)c2ccncc2)c(=O)[nH]c1=O,71*,12,-1,3
Cc1cc2c(C(C)C)c(O)c(O)c(C=O)c2c(O)c1-c1c(C)cc2c(C(C)C)c(O)c(O)c(C=O)c2c1O,.,51,16*,9
CCCCC(=O)N/N=C/c1c(O)n(-c2cccc3ccccc23)c(=O)[nH]c1=O,61*,18,-4,3
O=C(N/N=C/c1c(O)n(C2CCCCC2)c(=S)[nH]c1=O)c1ccccc1,30,33,-1,-2
C[C@H](CO)N1C[C@H](C)[C@@H](CN(C)C(=O)Oc2cccc3ccccc23)OCc2cnnn2CCCC1=O,-4,.,.,.
CCC(C)n1c(O)c(/C=N/NC(=O)c2ccncc2)c(=O)[nH]c1=S (centres undefined),65*,11,-1,8
CC(=O)Nc1ccc(N=Cc2c(O)n(Cc3ccco3)c(=O)[nH]c2=O)cc1,-12,.,-5,-6
O=C(Cc1ccccn1)N1CCCCN2[C@@H](CO)[C@H](c3ccc(-c4ccccc4F)cc3)[C@@H]2C1,6,.,.,.
CCC(=O)N1[C@@H]2Cn3c(ccc(-c4ccc(F)cc4)c3=O)[C@H]1[C@@H](C(=O)OC)[C@@H]2CO,4,.,.,.
SMILES,ARNT-TACC3 inh,AI-2 QS mod,Rin1-Abl PPI inh,sPLA2-III inh
CC(C)c1ccc(-n2c(O)c(/C=N/NC(=O)c3ccccc3O)c(=O)[nH]c2=S)cc1,85*,29,-4,12
O=C1NC(=O)C(Nc2ccccc2)C(=O)N1,33*,.,8,-3
Cc1cc(C)c(-n2c(O)c(/C=N/NC(=O)c3ccncc3)c(=O)[nH]c2=O)c(C)c1,64*,4,-4,-4
CCc1ccc(-n2c(O)c(/C=N/NC(=O)c3ccncc3)c(=O)[nH]c2=O)cc1,4,-15,-5,4
CCC(C)n1c(O)c(/C=N/Nc2ccccc2)c(=O)[nH]c1=S (centres undefined),-7,-63,3,6
O=C(N/N=C/C1C(=O)NC(=S)N(c2ccccc2)C1=O)c1cc(Br)c(O)c(Br)c1 (centres undefined),65*,27,4,0
CCCCn1c(O)c(/C=N/NC(=O)c2ccncc2)c(=O)[nH]c1=O,66*,8,-1,-10
O=C(Cc1cccnc1)N1CCCCN2[C@H](CO)[C@H](c3ccc(/C=C/c4ccccc4)cc3)[C@@H]2C1,7,.,.,.
O=c1[nH]c(=O)n(-c2cccc(Cl)c2)c(O)c1/C=N/c1ccccn1,4,24,2,0
COC(=O)[C@@H]1[C@@H](CO)[C@@H]2Cn3c(ccc(-c4ccc(F)cc4)c3=O)[C@H]1N2Cc1cccnc1,0,.,.,.
CC(C)c1ccc(-n2c(O)c(/C=N/NC(=O)c3ccncc3)c(=O)[nH]c2=O)cc1,61*,26,0,-4
Cc1ccc2c(c1)NP(=S)(Oc1ccccc1)N2 (centres undefined),1,.,4,0
CN1C(=O)/C(=C\c2ccc(Br)s2)C(=O)NC1=S,-2,?,-1,1
O=C(Cc1ccccc1)N1CCCCN2[C@H](CO)[C@@H](c3ccc(-c4ccccc4)cc3)[C@H]2C1,4,.,.,.
CCn1c(O)c(/C=N/NC(=O)c2ccncc2)c(=O)[nH]c1=S,.,29,-1,-3
COc1ccc(-c2cc(=Nc3cccc(C(=O)O)c3)c3cc(C)ccc3o2)cc1,-15,22,5,-12
Cn1c(=O)c2c(nc(N/N=C/c3c(O)n(-c4ccccc4)c(=S)[nH]c3=O)n2C)n(C)c1=O,58*,23,2,-4
O=C1NC(=S)NC(=O)C1=Cc1ccc(Br)s1,10,-87*,2,-2
CCN(CC)C(=O)c1ccc2c(c1)C1C=CCC1C(C(=O)O)N2 (centres undefined),13*,23,7,12
COc1ccc(C=C2C(=O)NC(=S)NC2=O)cc1,6,.,1,3
Cc1cccc(S(=O)(=O)N2[C@@H]3Cn4c(ccc(-c5ccccc5)c4=O)[C@H]2[C@@H](C(=O)O)[C@@H]3CO)c1,-7,.,.,.
CCCCCC(=O)N[C@@H](c1ccccc1)[C@@H](O)C(=O)O[C@H]1C[C@@]2(O)[C@@H](OC(=O)c3ccccc3)C3[C@](C)(C(=O)[C@H](O)C(=C1C)C2(C)C)[C@@H](OC1OCC(O)C(O)C1O)C[C@H]1OC[C@@]31OC(C)=O (some centres undefined),57*,-4,6,-20
COC(=O)[C@@H]1[C@@H](CO)[C@@H]2Cn3c(ccc(-c4ccccc4F)c3=O)[C@H]1N2Cc1ccccc1,+,.,.,.
O=C(N/N=C/c1c(O)n(Cc2ccc(F)cc2)c(=S)[nH]c1=O)c1ccncc1,61*,13,1,1
O=C1NC(=S)NC(=O)C1=Cc1cccc2cc3ccccc3cc12,21*,.,2,0
